The record followed here is PubChem BioAssay AID2315 (National Center for Advancing Translational Sciences (NCATS), 2010).

The campaign covered roughly 290,000 compounds. About 27,000 (9.3%) were called active. No stated cut-off is given here; in the data, active means inhibition mostly above about 28% (no sharp cut-off); inactive means mostly below about 43%. Shown is part of a subset that was picked to be rich in actives.

This experiment is described as follows: A qHTS for Small Molecule Inhibitors of Shiga Toxin. Further: 0% is about no effect. The note with it: Vero cells, Shiga toxin protein synthesis inhibition reporter; at 38.7 µM, hits give high values.
Turning to `CCN(CC)c1ccc(C(=O)OCC(=O)c2ccco2)cc1`, the inhibition was 46.8% (inactive). As for `COc1ccc(O[C@H]2C=C[C@@H](c3ccccc3)O[C@@H]2CO/N=C/C[C@@H]2C=C[C@H](OC(C)=O)[C@@H](COC(C)=O)O2)cc1`, the inhibition is 16.1% (inactive). For the molecule `O=C(NCC(=O)N(c1ccccc1)C(C(=O)NCC1CCCO1)c1ccccc1)c1cccs1` (stereo not given), the inhibition is -3.3% (inactive).

Consider `CC(C)c1ccc(NC(=O)[C@@H](NC(=O)N2CC(=O)Nc3ccccc32)C(C)C)cc1`, for which the inhibition is -1.19% (inactive). As to `O=C(NC1CCCCCCC1)c1cccs1`, the inhibition was 88.4% (active).

Consider `Cc1snc(SCc2c(F)cccc2Cl)c1C#N`, for which the inhibition was -6.99% (inactive). In the case of `COc1ccc(-n2nnnc2-c2nc3ccccc3s2)cc1`, the inhibition is 77.2% (active). As to `Cc1cccc(N=Nc2c(C)[nH]n(-c3ccccc3)c2=O)c1`, the inhibition was -4.8% (inactive). `Cc1cccc(OCC(O)CN2CCN(S(=O)(=O)c3ccc(C)cc3C)CC2)c1` (stereo not given): the inhibition is -2.77% (inactive). Then `CCOc1ccc(NC(=O)Nc2cc(C)ccc2OC)cc1`, with 29.4% (active); and `COC(=O)c1ccc(C(=O)OC)c(NC(=S)N2CCN(c3ccc(F)cc3)CC2)c1`, with -8.17% (inactive). Turning to `CCOc1ccccc1NC(=S)NC(=O)CCc1ccccc1`, the inhibition was -2.78% (inactive). Under `CC(=O)Nc1ccc(NC(=O)c2ccc3c(c2)C(=O)N(c2ccccc2C)C3=O)cc1` stands -4.3% (inactive); under `COC(=O)Cc1cnc(NC(=O)CSc2nc(C(C)C)cc(=O)[nH]2)s1`, -7.11% (inactive). On to `Oc1ccc(Br)cc1C=Nc1ccc2[nH]ncc2c1`, for which the inhibition is -11.4% (inactive). Consider `CC(C)OCCCNC(=O)CNC(=O)c1cccs1`, for which the inhibition was -2.7% (inactive).

With `CC(=O)N(c1ccc2oc(=O)sc2c1)S(=O)(=O)c1ccc(C)cc1`, the inhibition was -13.9% (inactive). For `COc1ccccc1OCCCC(=O)Nc1ccc2c(c1)OCCO2`, the inhibition was 20.5% (inactive). In the case of `O=C(O)C(c1ccccc1)N1C(=O)/C(=C\c2ccc(-c3cccc(Cl)c3)o2)SC1=S` (stereo not given), the inhibition is -2.95% (inactive).

Regarding `COc1cccc(CNS(=O)(=O)c2ccc3c(c2)CC(C)N3C(C)=O)c1` (stereo not given), the inhibition was -5.4% (inactive). Turning to `Cn1cc(C(=O)NCc2ccccc2F)cn1`, the inhibition is 14.6% (inactive).

Take `Cc1cc(C)c2c(=O)[nH]c(SCC(=O)Nc3ccc(Br)cc3)nc2n1`: the inhibition is 3.52% (inactive). Regarding `CCOc1ccc(S(=O)(=O)N2CCCC(C(=O)N3CCC(C(N)=O)CC3)C2)cc1Cl` (stereo not given), the inhibition is 15.1% (inactive). Then `Cc1nc(SCC(=O)Nc2cc(C)on2)c2c3c(sc2n1)CCCC3`, with 21.2% (active). `COc1cccc(OCc2cc(C(=O)N3CCN(C(=O)c4ccco4)CC3)no2)c1`: the inhibition was 64.7% (active).
